Screen size: about 400,000 compounds; about 2,100 (0.53%) were called active. Roughly 14% stayed inconclusive and do not appear here. The rule behind the calls is not given here. The sample as a whole holds a higher share of actives than the screen did.

This test deals with Ataxin-2 (Homo sapiens) (UniProt Q99700). Kind of test: qHTS for Inhibitors of ATXN expression. It is filed as functional. Background: qHTS replaces the single test concentration by a dilution series.
Chain of Ataxin-2 (Homo sapiens) (Q99700 whole entry): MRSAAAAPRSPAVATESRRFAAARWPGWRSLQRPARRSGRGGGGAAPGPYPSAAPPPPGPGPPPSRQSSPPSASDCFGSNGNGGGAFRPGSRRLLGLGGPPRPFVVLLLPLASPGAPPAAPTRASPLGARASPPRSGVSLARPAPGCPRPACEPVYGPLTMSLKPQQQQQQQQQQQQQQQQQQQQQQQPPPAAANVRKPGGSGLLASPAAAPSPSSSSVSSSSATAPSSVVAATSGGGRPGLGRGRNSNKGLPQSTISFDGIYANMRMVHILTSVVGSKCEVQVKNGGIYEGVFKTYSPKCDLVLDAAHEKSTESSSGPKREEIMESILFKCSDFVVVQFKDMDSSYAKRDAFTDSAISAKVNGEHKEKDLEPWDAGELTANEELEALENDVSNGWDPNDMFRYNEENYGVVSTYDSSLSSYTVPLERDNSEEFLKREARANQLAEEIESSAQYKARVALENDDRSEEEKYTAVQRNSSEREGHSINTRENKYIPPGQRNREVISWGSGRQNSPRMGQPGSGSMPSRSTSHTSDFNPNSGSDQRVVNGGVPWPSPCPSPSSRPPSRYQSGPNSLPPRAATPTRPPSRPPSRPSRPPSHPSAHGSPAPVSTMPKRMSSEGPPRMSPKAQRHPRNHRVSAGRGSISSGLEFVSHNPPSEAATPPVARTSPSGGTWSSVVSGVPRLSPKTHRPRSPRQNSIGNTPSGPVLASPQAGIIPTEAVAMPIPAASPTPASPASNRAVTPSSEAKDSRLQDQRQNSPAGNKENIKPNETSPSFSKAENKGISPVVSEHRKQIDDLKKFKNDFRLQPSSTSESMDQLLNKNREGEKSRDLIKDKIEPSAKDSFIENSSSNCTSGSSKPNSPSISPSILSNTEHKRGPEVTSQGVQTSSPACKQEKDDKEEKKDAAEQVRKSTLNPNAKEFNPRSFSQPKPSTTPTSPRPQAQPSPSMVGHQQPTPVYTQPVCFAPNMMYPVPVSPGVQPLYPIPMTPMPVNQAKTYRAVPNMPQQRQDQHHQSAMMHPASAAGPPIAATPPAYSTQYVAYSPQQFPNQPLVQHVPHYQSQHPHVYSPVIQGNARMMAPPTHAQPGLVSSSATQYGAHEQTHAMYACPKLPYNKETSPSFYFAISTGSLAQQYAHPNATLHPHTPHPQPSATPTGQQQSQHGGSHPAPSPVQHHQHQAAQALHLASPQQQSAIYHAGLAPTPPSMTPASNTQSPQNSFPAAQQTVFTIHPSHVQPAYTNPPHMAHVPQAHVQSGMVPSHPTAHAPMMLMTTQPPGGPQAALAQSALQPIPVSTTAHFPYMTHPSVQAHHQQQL
Turning to `Cc1csc(Nc2ccc(Cl)cc2)[n+]1-c1ccc(Cl)cc1`, the Potency result is “inactive”.
Regarding `COc1cccc2cc(C(=O)C3=C(O)C(=O)N(CCN(C)C)C3c3ccc(Cl)cc3)oc12` (stereo not given), the Potency entry is “inactive”.
Turning to `COc1cccc(-c2ccc3c(N)c(C(=O)c4ccc(Cl)cc4)sc3n2)c1`, the Potency entry is “inactive”.
In the case of `Cc1ccccc1C1(CC(=O)N2CCCC2c2nccs2)CC(=O)N(C2CCCC2)C1=O` (stereo not given), the Potency entry was “inactive”.
With `O=C(Nc1ccc(N2CCN(C(=O)c3ccco3)CC2)c(Cl)c1)c1cc2ccccc2o1`, the Potency was 22.4 µM (active).
With `CCN(CC)CCNc1ccc(C)c2sc3ccc(O)cc3c(=O)c12`, the Potency is 33.6 µM (active).
For `CCOc1ccccc1N(CC)C(=O)Cn1ncc2c(=O)oc3ccccc3c21` the value was “inactive”; for `Cc1nccn1CCN(C)Cc1cn(Cc2ccccc2)nc1-c1ccc2c(c1)OCO2`, “inactive”; for `Nc1c(-c2ccc3c(c2)OCCO3)oc2ccccc2c1=O`, “inactive”.
With `Cc1ccc(NC(=O)CSc2c3c(nc4ccccc24)CCCC3)cc1F`, the Potency was 35.5 µM (active).
Consider `Cc1c(Cl)cccc1N(CC(=O)NC(C)c1ccccc1)S(C)(=O)=O` (stereo not given), for which the Potency result was “inactive”.
Take `Cc1ccc(-n2nc3c(=O)n(CC(=O)NC4CCCCC4)nc(C)c3c2C)cc1`: the Potency entry was “inactive”.
For `CC(=O)c1cn(-c2ccc(Cl)cc2)c(=O)n(Cc2ccc(F)cc2)c1=O` the value was “inactive”; for `CN(C)CCCNc1cc(C(C)(C)C)nc2c(-c3ccc(Cl)cc3)cnn12`, 39.8 µM (active).
The value for `O=c1oc2ccccc2cc1-c1nc2c(s1)CCCC2` was “inactive”; that for `C/C(=N\Nc1cccc(C(F)(F)F)c1)c1ccc(O)cc1` was “inactive”.
In the case of `COCCN(C(=O)Cc1cccs1)C(C(=O)NCc1ccc(OC)cc1)c1ccc(C(C)C)cc1` (stereo not given), the Potency was 39.8 µM (active).
Turning to `CCCCN(C)CC(O)Cn1cc(/C=C/C(=O)c2ccc(C)cc2)c2ccccc21` (stereo not given), the Potency entry is “inactive”.
As to `CC[n+]1c(/C=C2/C=C(C)CC(C)(C)C2)sc2ccc(OC)cc21`, the Potency is 39.8 µM (active).
Turning to `COc1ccc(-c2cc(C(F)(F)F)n3nc(C(=O)NCCCN4CCOCC4)cc3n2)cc1`, the Potency result was “inactive”.
`CSc1nc(C(=O)NCc2nc(-c3cccc(NC(=O)c4ccccn4)c3)oc2C)cs1`: the Potency result is “inactive”.
Take `CCN1C/C(=C/c2ccc(N3CCOCC3)cc2)C(=O)/C(=C/c2ccc(N3CCOCC3)cc2)C1`: the Potency is 25.1 µM (active).
For `CCN1C(=O)c2ccc(C(=O)Nc3cccc(C(=O)O)c3)cc2C1=O`, the Potency result was “inactive”.
As to `CCn1c(SCC(=O)Nc2cccc(Cl)c2)nnc1-c1nonc1NC(C)=O`, the Potency result is “inactive”.
As for `Cc1cc(-c2nnc3n2N=C(c2ccccc2)CS3)[nH]n1`, the Potency entry is “inactive”.
Consider `O=C(COC(=O)CCSc1ccc(Cl)cc1)NCc1ccccc1`, for which the Potency entry is “inactive”.
In the case of `Cc1cc(C(=O)CN2C(=O)c3cccc(N)c3C2=O)c(C)n1Cc1cccs1`, the Potency result is “inactive”.
`CCN(C(=O)c1ccco1)c1nc(-c2ccc(OC)cc2)cs1`: the Potency entry was “inactive”.
With `COCCCNCCCCSc1ccc(Cl)cc1`, the Potency entry was “inactive”.
For the compound `O=C(NCc1cccs1)C(Cc1ccccc1)n1cccc1` (stereo not given), the Potency result was “inactive”.

These data come from ChEMBL document CHEMBL1201862, “PubChem BioAssay data set” (2004).
